Experimental data reported in PubChem BioAssay (NCATS).
Inconclusive results are not listed. The source made the active and inactive calls. Calls follow the shape of the dose curve; as a rule, active = well fitted cell-killing curve with a large enough effect; inconclusive = small, poorly fitted or top-dose-only effect, or effect the other way; inactive = flat fitted curve, though single readings scatter.

Key:
Assay in all cases: Primary qHTS to identify gynecologic anti-cancer compounds using libraries of approved drugs and bioactive compounds (AID 1345084); also: nearly all actives have a fitted effect of over 55% in size
Details in all cases: Gynecologic cancer cell panel viability, ATPlite luminescence, 48 h; series mostly up to 57.5 µM
SKOV3 = test system: SKOV3
In short: (§1)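 Five-point cytotoxicity, 48 h drug exposure at 37 C, 5% CO2, on cells seeded 16 h beforehand. ATP content read by ATPlite luminescence.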

Tov-21-G = test system: Tov-21-G
In short: as §1

Tov112D = test system: Tov112D
In short: as §1
% is scaled to controls: 0 for no effect and ±100 for the full control effect.

CCC1OC(=O)C(C)CC(C)C(=O)/C(C)=C/C(C)C(=O)/C=C/C1(C)O (stereo unspecified)
inactive: Potency (SKOV3) | Potency (Tov-21-G) | Potency (Tov112D)

CC1(C)CCC[C@@]2(C)[C@H]1[C@H](O)C=C(CO)[C@]2(O)CO
inactive: Potency (SKOV3) | Potency (Tov-21-G) | Potency (Tov112D)

COc1ccc(C2OCC3C(c4cc(OC)c5c(c4)OCO5)OCC23)cc1OC (stereo unspecified)
inactive: Potency (SKOV3) | Potency (Tov-21-G) | Potency (Tov112D)

CC1(C)CC[C@]2(C(=O)O[C@@H]3O[C@H](CO)[C@@H](O)[C@H](O)[C@H]3O)CC[C@]3(C)C(=CCC4[C@@]5(C)CC[C@H](O[C@@H]6O[C@H](C(=O)O)[C@@H](O[C@@H]7O[C@H](CO)[C@@H](O)[C@H](O)[C@H]7O)[C@H](O)[C@H]6O[C@@H]6O[C@H](CO)[C@@H](O)[C@H](O)[C@H]6O)C(C)(C)C5CC[C@]43C)C2C1 (stereo partly specified)
inactive: activity change, negative = cytotoxicity (SKOV3) 10.3% [at 11.6 µM] | activity change, negative = cytotoxicity (Tov-21-G) -2% [at 11.6 µM] | activity change, negative = cytotoxicity (Tov112D) 6.91% [at 11.6 µM]

CC(C)=C1CC2C(CCC2(C)O)C(C)(O)CC1=O (stereo unspecified)
inactive: Potency (SKOV3) | Potency (Tov-21-G) | Potency (Tov112D)

COC(=O)C(CC1(O)c2ccccc2N2C(=O)C(C)(C)N(O)C21)n1cnc2ccccc2c1=O (stereo unspecified)
inactive: Potency (SKOV3) | Potency (Tov-21-G) | Potency (Tov112D)

CC(C)c1cc2c(c(O)c1O)[C@@]13CCCC(C)(C)C1[C@@H](O)[C@@H]2OC3=O (stereo partly specified)
inactive: Potency (SKOV3) | Potency (Tov-21-G) | Potency (Tov112D)

COc1cc(/C=C/C(=O)O[C@H]2C[C@@H]3C(C(=O)O)=CO[C@@H](O[C@@H]4O[C@H](CO)[C@@H](O)[C@H](O)[C@H]4O)[C@@H]3[C@H]2C)ccc1O
inactive: Potency (SKOV3) | Potency (Tov-21-G) | Potency (Tov112D)

O=C(O)c1cc(C(F)(F)F)ccc1N1CC[C@H](OCc2ccccn2)C1
inactive: Potency (SKOV3) | Potency (Tov-21-G) | Potency (Tov112D)

C=CC(C)(CC/C=C(\C)C(=O)OC[C@H]1O[C@@H](OC(C)(C=C)CC/C=C(\C)C(=O)O[C@H]2[C@H](O)[C@@H](O)[C@H](OC(C)(C=C)CC/C=C(\C)C(=O)O)O[C@@H]2CO)[C@H](O)[C@@H](O)[C@@H]1O)O[C@@H]1O[C@H](CO)[C@@H](O)[C@H](O)[C@H]1O (stereo partly specified)
inactive: activity change, negative = cytotoxicity (SKOV3) 0.327% [at 11.6 µM] | activity change, negative = cytotoxicity (Tov-21-G) -2.47% [at 11.6 µM] | activity change, negative = cytotoxicity (Tov112D) 8.98% [at 11.6 µM]

C[C@@H]1O[C@@H](O[C@H]2[C@H](O[C@H]3[C@H](O[C@H]4CC[C@@]5(C)C(CC[C@]6(C)C5CC=C5[C@@H]7CC(C)(C)CC(=O)[C@]7(C)CC[C@]56C)[C@@]4(C)CO)O[C@H](C(=O)O)[C@@H](O)[C@@H]3O)O[C@H](CO)[C@H](O)[C@@H]2O)[C@H](O)[C@H](O)[C@H]1O (stereo partly specified)
inactive: activity change, negative = cytotoxicity (SKOV3) 0.762% [at 11.6 µM] | activity change, negative = cytotoxicity (Tov-21-G) 5.22% [at 11.6 µM] | activity change, negative = cytotoxicity (Tov112D) -2.67% [at 11.6 µM]

OC[C@H]1O[C@@H](OCCc2ccccc2)[C@H](O[C@@H]2OC[C@@H](O)[C@H](O)[C@H]2O)[C@@H](O)[C@@H]1O
inactive: Potency (SKOV3) | Potency (Tov-21-G) | Potency (Tov112D)

OC[C@H]1O[C@@H](OCCc2ccccc2)[C@H](O)[C@@H](O)[C@@H]1O
inactive: Potency (SKOV3) | Potency (Tov-21-G) | Potency (Tov112D)

CC1=C2CC(=O)C(C)CC/C=C(\C)CC2OC1=O (stereo unspecified)
inactive: Potency (SKOV3) | Potency (Tov-21-G) | Potency (Tov112D)

COc1c(O)cc2c(c1O)C(=O)O[C@H](C)[C@H]2O
inactive: Potency (SKOV3) | Potency (Tov-21-G) | Potency (Tov112D)

CCC(C)C(C(=O)O)N1Cc2c(OCC=C(C)C)c(C)c(OC)c(C(=O)O)c2C1=O (stereo unspecified)
inactive: Potency (SKOV3) | Potency (Tov-21-G) | Potency (Tov112D)

O=C(O)c1cc(O[C@@H]2O[C@H](CO)[C@@H](O)[C@H](O)[C@H]2O)ccc1O
inactive: Potency (SKOV3) | Potency (Tov-21-G) | Potency (Tov112D)

COC(=O)C[C@H]1C(C)(C)[C@H](OC(=O)C(C)C)C2CC3=C4CC(=O)O[C@@H](c5ccoc5)[C@]4(C)CCC3[C@@]1(C)C2=O (stereo partly specified)
inactive: Potency (SKOV3) | Potency (Tov-21-G) | Potency (Tov112D)

CC1=CC23[C@H](C=C(C(=O)O)[C@@H]2COC(=O)[C@]3(O)CO)[C@@H]1C (stereo partly specified)
inactive: Potency (SKOV3) | Potency (Tov-21-G) | Potency (Tov112D)

CC(C)C1CCC(C(=O)N[C@@H](Cc2ccccc2)C(=O)O)CC1 (stereo partly specified)
inactive: Potency (SKOV3) | Potency (Tov-21-G) | Potency (Tov112D)

COc1c2c(c(C)c3c1C(=O)OC3)OC1(C)CC(O)C34OC(O)(CCC3(C)C1C2)OC4(C)C (stereo unspecified)
inactive: Potency (SKOV3) | Potency (Tov-21-G) | Potency (Tov112D)

C=C[C@@]1(C)CCC2=C([C@H]1OC(C)=O)[C@H](OC(C)=O)CC1[C@](C)(C(=O)OC)CC[C@H](OC(C)=O)[C@]21C (stereo partly specified)
inactive: Potency (SKOV3) | Potency (Tov-21-G) | Potency (Tov112D)
